Active and inactive are the calls of the source.
Columns and labels:
[1] = test system: PRMT1 (protein arginine N-methyltransferase 1); test: PRMT1 binders on small-molecule microarrays, primary screen, biochemical, small-molecule microarray, 635 nm fluorescence (AID 1088); details: small-molecule microarray binding, higher = more signal;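 further: binding of Prmt1 protein to compounds spotted on small-molecule microarray slides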
[2] = yeast growth modulation, basal conditions, primary screen, YJM789 clinical isolate, OD600, 24 h (AID 1089);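 further: growth of clinical yeast isolate S. cerevisiae YJM 789 seeded 1000 cells per well; test concentration not given here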; details: S. cerevisiae YJM789 growth, higher = more signal, called active from +8 up or from −8 down
[3] = fission yeast growth modulation, primary screen, strain 972, OD600, 24 h, no modulator (AID 1090);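 further: basal condition with compound alone and no growth modifier present; test concentration not given here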; details: S. pombe 972 growth, higher = more signal, called active from +8 up or from −8 down
[4] = S. cerevisiae growth modulation with rapamycin, primary screen, strain BY4716, OD600, 96 h (AID 1091); details: higher = more signal, called active from +8 up or from −8 down; further: test concentration not given here
[5] = target: Torsin-1A-interacting protein 2 (Homo sapiens) (UniProt Q8NFQ8); test: LULL1 binders on small-molecule microarray, primary screen, cell lysate, human LULL1 lysate, 635/667 nm fluorescence (AID 1092); details: hLULL1 lysate binding, 635 nm fluorescence, higher = more signal;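 further: probe is lysate of COS7 cells overexpressing human LULL1; score merges per-feature 667 nm fluorescence with signal-to-noise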
[6] = E. coli growth modulation, two-sided OD650, primary screen, E. coli filamentation project, strain DRC41, 24 h (AID 1093); details: OD650, 24 h, higher = more signal, called active from +8 up or from −8 down;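 further: MC1000 strain lacking acrAB efflux and sulA so SOS filamentation is blocked; test concentration not given here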
[7] = small-molecule microarray binders of probe aLefty2, primary screen, biochemical, biotinylated probe, 635/667 nm fluorescence (AID 1094); details: higher = more signal;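 further: score merges spot fluorescence near 667 nm with spot signal-to-noise ratio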
[8] = test system: Noggin (protein binding on small-molecule microarray); test: Noggin binders on small-molecule microarray, primary screen, biochemical, 635/667 nm fluorescence (AID 1095); details: 635 nm fluorescence, higher = more signal;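 further: score merges 667 nm feature fluorescence with signal to noise over triplicate slides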
[9] = target: Neurogenic locus notch homolog protein 3 (Homo sapiens) (UniProt Q9UM47); test: NOTCH3 binders on small-molecule microarray, primary screen, biochemical, 635/667 nm fluorescence (AID 1096); details: NOTCH3 binding, 635 nm fluorescence, higher = more signal
[10] = small-molecule microarray binders of probe aEGFR, primary screen, biochemical, biotinylated probe, 635/667 nm fluorescence (AID 1097); details: higher = more signal;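 further: probe is a biotinylated anti-EGFR antibody binding compounds printed on slides; score combines fluorescence near 667 nm and signal to noise of each spot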

Sequence of Torsin-1A-interacting protein 2 (Homo sapiens) (Q8NFQ8 whole entry, looked up): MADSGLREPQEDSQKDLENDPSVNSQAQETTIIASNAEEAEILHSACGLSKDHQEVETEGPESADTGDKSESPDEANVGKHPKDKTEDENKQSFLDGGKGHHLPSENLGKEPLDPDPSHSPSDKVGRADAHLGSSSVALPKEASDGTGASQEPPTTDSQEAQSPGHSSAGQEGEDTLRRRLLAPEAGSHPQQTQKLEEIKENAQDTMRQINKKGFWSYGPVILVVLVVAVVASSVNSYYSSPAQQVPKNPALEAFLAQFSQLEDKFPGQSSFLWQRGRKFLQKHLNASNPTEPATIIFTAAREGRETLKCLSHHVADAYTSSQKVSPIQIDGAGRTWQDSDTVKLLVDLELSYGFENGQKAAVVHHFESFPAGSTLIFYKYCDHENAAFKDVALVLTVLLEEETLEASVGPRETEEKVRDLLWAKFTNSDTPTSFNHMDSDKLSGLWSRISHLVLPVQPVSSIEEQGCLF
Sequence of Neurogenic locus notch homolog protein 3 (Homo sapiens) (Q9UM47 whole entry, looked up): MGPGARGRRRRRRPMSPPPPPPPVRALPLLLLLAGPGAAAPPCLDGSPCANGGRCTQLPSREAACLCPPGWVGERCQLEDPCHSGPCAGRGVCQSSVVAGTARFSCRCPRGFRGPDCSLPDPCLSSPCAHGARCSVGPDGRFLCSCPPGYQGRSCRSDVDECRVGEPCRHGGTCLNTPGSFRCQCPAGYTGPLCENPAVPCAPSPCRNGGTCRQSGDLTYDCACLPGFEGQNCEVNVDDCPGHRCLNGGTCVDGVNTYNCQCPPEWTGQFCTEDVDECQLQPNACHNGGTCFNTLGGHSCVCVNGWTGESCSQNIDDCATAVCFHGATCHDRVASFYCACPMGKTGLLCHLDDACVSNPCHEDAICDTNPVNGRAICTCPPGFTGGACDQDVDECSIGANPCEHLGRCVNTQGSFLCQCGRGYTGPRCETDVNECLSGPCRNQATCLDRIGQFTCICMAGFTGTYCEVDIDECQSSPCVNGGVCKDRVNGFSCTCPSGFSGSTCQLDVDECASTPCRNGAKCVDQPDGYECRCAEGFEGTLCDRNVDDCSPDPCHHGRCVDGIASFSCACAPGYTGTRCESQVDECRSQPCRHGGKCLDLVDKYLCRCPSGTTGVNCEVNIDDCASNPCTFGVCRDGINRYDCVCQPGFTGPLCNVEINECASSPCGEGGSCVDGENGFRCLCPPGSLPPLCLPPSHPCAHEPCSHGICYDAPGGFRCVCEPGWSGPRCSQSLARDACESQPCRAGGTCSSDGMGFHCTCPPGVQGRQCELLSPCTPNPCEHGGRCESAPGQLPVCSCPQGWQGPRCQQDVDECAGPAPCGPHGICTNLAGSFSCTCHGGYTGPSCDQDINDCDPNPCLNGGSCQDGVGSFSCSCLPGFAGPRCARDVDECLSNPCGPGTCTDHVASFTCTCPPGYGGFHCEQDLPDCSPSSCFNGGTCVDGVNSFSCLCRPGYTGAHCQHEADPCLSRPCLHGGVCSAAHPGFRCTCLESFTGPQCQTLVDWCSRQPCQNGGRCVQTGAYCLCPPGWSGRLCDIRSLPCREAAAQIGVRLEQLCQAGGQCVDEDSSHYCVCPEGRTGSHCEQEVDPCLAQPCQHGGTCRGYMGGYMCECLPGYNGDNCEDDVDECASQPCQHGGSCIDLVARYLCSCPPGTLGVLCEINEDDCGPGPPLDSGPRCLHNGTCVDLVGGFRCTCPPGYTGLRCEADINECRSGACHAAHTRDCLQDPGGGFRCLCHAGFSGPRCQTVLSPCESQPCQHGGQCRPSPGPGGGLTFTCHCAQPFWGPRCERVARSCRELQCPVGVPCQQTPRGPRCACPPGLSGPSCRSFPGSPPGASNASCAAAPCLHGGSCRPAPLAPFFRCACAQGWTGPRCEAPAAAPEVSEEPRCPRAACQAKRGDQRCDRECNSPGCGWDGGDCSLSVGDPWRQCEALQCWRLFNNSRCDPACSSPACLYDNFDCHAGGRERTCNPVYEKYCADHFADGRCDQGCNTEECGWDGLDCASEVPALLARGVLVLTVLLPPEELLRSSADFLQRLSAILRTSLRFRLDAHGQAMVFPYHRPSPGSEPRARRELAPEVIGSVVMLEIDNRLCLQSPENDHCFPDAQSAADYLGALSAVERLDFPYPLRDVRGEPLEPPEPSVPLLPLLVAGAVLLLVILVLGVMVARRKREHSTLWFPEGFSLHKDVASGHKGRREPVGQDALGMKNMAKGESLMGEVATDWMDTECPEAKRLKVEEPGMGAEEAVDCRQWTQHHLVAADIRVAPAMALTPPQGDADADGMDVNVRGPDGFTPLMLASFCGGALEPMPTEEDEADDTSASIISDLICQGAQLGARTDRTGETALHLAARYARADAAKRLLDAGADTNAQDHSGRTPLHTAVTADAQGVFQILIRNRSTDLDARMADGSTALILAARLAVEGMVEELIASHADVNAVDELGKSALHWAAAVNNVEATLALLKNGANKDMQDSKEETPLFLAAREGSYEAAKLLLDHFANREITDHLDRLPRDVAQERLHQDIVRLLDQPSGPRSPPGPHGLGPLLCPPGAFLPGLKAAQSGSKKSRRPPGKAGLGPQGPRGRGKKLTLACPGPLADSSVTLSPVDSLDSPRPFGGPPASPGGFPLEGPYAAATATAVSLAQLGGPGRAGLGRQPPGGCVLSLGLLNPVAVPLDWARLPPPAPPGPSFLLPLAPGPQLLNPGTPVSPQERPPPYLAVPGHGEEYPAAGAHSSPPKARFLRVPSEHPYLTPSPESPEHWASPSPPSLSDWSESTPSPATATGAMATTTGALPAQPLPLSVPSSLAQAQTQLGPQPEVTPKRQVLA

Structure (SMILES) | composite z-score [1] | z-score [2] | z-score [3] | z-score [4] | composite z-score [5] | z-score [6] | composite z-score [7] | composite z-score [8] | composite z-score [9] | composite z-score [10]
CC(C)N1C(=O)C[C@@](C(=O)NCC(F)(F)F)(c2ccc([N+](=O)[O-])cc2)[C@H]1c1ccc(CO)cc1 | 1.55 | -0.804 (inactive) | -1.63 (inactive) | -1.63 (inactive) | 3.32 | -0.29 (inactive) | -0.195 | 0.493 | 0.356 | -0.0987
C=CCC(OC(C)=O)[C@@H]1[C@@H](N(Cc2cc3ccccc3o2)C(=O)c2cccc3ccccc23)c2cc(OCCCO)ccc2N1C(=O)c1ccc(-c2ccccc2)cc1 (stereo not given in full) | -0.101 | 0.109 (inactive) | -0.847 (inactive) | 0.0344 (inactive) | 0.581 | 1.78 (inactive) | -0.0674 | 0.293 | -0.527 | 0.0969
COCCOC(=O)N1C(=O)[C@@]2(c3cc(C#Cc4ccc(OC)cc4)ccc31)[C@H](c1ccc(O)cc1)N1[C@H](c3ccccc3)[C@H](c3ccccc3)OC(=O)[C@H]1[C@@H]2C(=O)N1CCc2cc(OC)c(OC)cc2C1 | 1.55 | 0.728 (inactive) | -0.133 (inactive) | 0.803 (inactive) | 2.49 | 1.37 (inactive) | -0.0412 | 0.75 | 1.08 | -0.115
CC1(C)[C@@H]2CC(C(O)C3C=CC4C(=O)N(c5ccccc5)C(=O)C4N3Nc3ccc([N+](=O)[O-])cc3)=C[C@H]1C2 (stereo not given in full) | 1.55 | -0.0209 (inactive) | 0.287 (inactive) | 2.09 (inactive) | 3.71 | -0.692 (inactive) | 0.109 | 0.375 | 1.03 | 0.184
COC(=O)C(CC#Cc1ccc2c(c1)[C@]1(C(=O)N2)[C@H](c2ccc(OCCO)cc2)N2[C@H](c3ccccc3)[C@H](c3ccccc3)OC(=O)[C@H]2[C@@H]1C(=O)Nc1nc2ccccc2s1)C(=O)OC | 1.58 | 2.63 (inactive) | 2.22 (inactive) | 3.14 (inactive) | 2.45 | 2.13 (inactive) | -0.175 | 1.41 | 1.09 | 0.0562
C=C(CC1([C@@H](NP(=O)(c2ccccc2)c2ccccc2)[C@H]2C[C@@H]2CCCC)CC1)c1ccccc1 | 0.759 | -0.254 (inactive) | 0.204 (inactive) | 3.83 (inactive) | 2.53 | -0.357 (inactive) | 0.153 | -0.591 | 0.418 | -0.0844
Cc1ccccc1C(O)C1C=CC2C(=O)N(c3ccccc3)C(=O)C2N1Nc1ccc(C(C)C)cc1 (stereo not given) | 1.13 | 1.38 (inactive) | 0.0135 (inactive) | 0.798 (inactive) | 2.3 | -1.89 (inactive) | -0.0675 | -0.0693 | 1.07 | 0.0461
CC1CC/C=C\[C@H]2OC34C=CCN(C(C)(C)C)C(=O)[C@H]3N(C(C)CO)C(=O)[C@@H]4C2C(=O)O1 (stereo not given in full) | -0.282 | 0.214 (inactive) | -0.538 (inactive) | -0.0168 (inactive) | -0.656 | -0.434 (inactive) | -0.207 | 0.0449 | -0.454 | -0.27
COC(=O)[C@@]1(Cc2ccc(OC)cc2)[C@H]2c3cc(C(=O)N(C)C)n(C)c3C[C@H]2CN1C(=O)c1ccccc1 | 1.4 | 0.116 (inactive) | -0.756 (inactive) | 9.05 (active) | 3.73 | -1.63 (inactive) | 0.654 | 0.727 | 1.02 | 0.382
O=C1O[C@H](c2ccccc2)[C@H](c2ccccc2)N2[C@H]1[C@@H](C(=O)N1CCCCCCC1)[C@]1(C(=O)Nc3ccc(C#CCCO)cc31)[C@H]2c1ccccc1OCCO | 1.55 | 2.09 (inactive) | -13.6 (active) | 4.15 (inactive) | 5.15 | 0.689 (inactive) | 1.96 | 2.41 | 1.01 | 1.34
C[N+](C)(C)CCCC[C@@H]1NC(=O)[C@H]2C[C@@H](C(=O)NCCCCCCNC(=O)CS)[C@@H](c3cccc(OCCO)c3)N2C1=O | -0.452 | -0.173 (inactive) | 0.532 (inactive) | -0.0564 (inactive) | 2.01 | 0.154 (inactive) | -0.0766 | -0.33 | -0.837 | -0.268
COC(=O)C(CC#Cc1ccc2c(c1)[C@]1(C(=O)N2)[C@H](c2ccc(OCCO)cc2)N2[C@H](c3ccccc3)[C@H](c3ccccc3)OC(=O)[C@H]2[C@@H]1C(=O)N1CCc2cc(OC)c(OC)cc2C1)C(=O)OC | 1.57 | 2.12 (inactive) | 1.74 (inactive) | 5.14 (inactive) | 3.34 | 0.49 (inactive) | 0.365 | -1.11 | 1.07 | 0.169
CC1CC/C=C\[C@H]2OC34C=CCN(C(C)(C)C)C(=O)[C@H]3N(CCO)C(=O)[C@@H]4C2C(=O)O1 (stereo not given in full) | 1.06 | -1.33 (inactive) | -0.905 (inactive) | -0.471 (inactive) | 2.92 | 1.45 (inactive) | -0.0589 | 0.112 | -0.916 | -0.312
COc1cc2c(cc1OC)CN(C(=O)[C@H]1[C@@H]3C(=O)O[C@@H](c4ccccc4)[C@@H](c4ccccc4)N3[C@@H](c3ccc(O)cc3)[C@]13C(=O)Nc1ccc(C#CCCO)cc13)CC2 | 1.56 | 1 (inactive) | -0.0822 (inactive) | 1.91 (inactive) | 2.44 | 1.32 (inactive) | -0.145 | 0.837 | 0.434 | -0.152
C=CCN1C(=O)[C@@]2(Cc3ccccc31)N=C(c1ccc(OCCCO)cc1)O[C@H]2c1ccccc1 | 1.54 | -1.95 (inactive) | -6.68 (inactive) | 2.77 (inactive) | 3.12 | 1.44 (inactive) | 0.352 | 0.638 | 1.11 | 0.122
COCCOC(=O)N1C(=O)[C@@]2(c3cc(C#CCCO)ccc31)[C@H](C(N)=O)[C@H]1C(=O)O[C@H](c3ccccc3)[C@H](c3ccccc3)N1[C@@H]2c1ccc(O)cc1 | -0.101 | 0.0223 (inactive) | -0.0181 (inactive) | -0.535 (inactive) | 0.877 | -0.844 (inactive) | -0.159 | -0.248 | -0.589 | -0.202
O=C1NC(=O)C2C1C=CC(C(O)c1cc(C(F)(F)F)cc(C(F)(F)F)c1)N2Nc1ccccn1 (stereo not given) | 0.463 | 0.307 (inactive) | 1.19 (inactive) | -0.697 (inactive) | 1.21 | -1.02 (inactive) | 0.05 | 0.159 | 0.429 | -0.129
COC(=O)C(CC#Cc1ccc2c(c1)[C@]1(C(=O)N2)[C@H](C(=O)Nc2nc3ccccc3s2)[C@H]2C(=O)O[C@H](c3ccccc3)[C@H](c3ccccc3)N2[C@@H]1c1ccccc1OCCO)C(=O)OC | 1.55 | 1.35 (inactive) | 1.12 (inactive) | 1.39 (inactive) | 2.69 | -0.404 (inactive) | 0.0293 | 0.485 | 1.08 | -0.0244
O=C1C2C=CC(C(O)CCc3ccccc3)N(Nc3ccccc3F)C2C(=O)N1c1ccccc1 (stereo not given) | 1.49 | -0.566 (inactive) | 0.624 (inactive) | -0.378 (inactive) | 3.28 | -0.0741 (inactive) | 0.183 | 0.279 | 1.08 | 0.0059
COc1cc(Br)cc(C(O)C2C=CC3C(=O)N(C)C(=O)C3N2N2CCCCC2)c1OC (stereo not given) | -0.962 | 0.733 (inactive) | 1.13 (inactive) | 1.73 (inactive) | 1.49 | -1.54 (inactive) | 0.118 | -1.27 | -0.702 | 0.0122
CCCC[C@@H]1C[C@H]1[C@@H](NC(=O)c1ccco1)c1ccccc1C(F)(F)F | -0.191 | 0.493 (inactive) | 1.13 (inactive) | -0.0491 (inactive) | 1.53 | -0.763 (inactive) | 1.36 | -0.339 | 0.453 | 0.856
CN(C)CCCCCCNC(=O)[C@@H]1C[C@@H]2C(=O)N[C@@H](Cc3ccccc3)C(=O)N2[C@@H]1c1ccc(O)cc1 | 1.53 | -0.18 (inactive) | -0.899 (inactive) | 0.0891 (inactive) | 2.84 | -0.13 (inactive) | 0.195 | 1.8 | 1.09 | 0.246
CC(C)C(=C=CC[C@H](O)c1ccc(OCCO)cc1)CCO | 1.55 | -1.83 (inactive) | -1.27 (inactive) | -0.768 (inactive) | 2.22 | -0.327 (inactive) | -0.0113 | 1.37 | -0.0409 | -0.12
CN(C)C(=O)[C@]1(Cc2ccccc2N=[N+]=[N-])N=C(c2ccc(OCCCO)cc2)O[C@@H]1c1ccccc1N=[N+]=[N-] | 1.55 | -2.43 (inactive) | -2.73 (inactive) | 4.05 (inactive) | 3.2 | 0.799 (inactive) | 0.191 | 0.923 | 1.07 | -0.0111
NC(=O)NCC#Cc1ccc2c(c1)[C@]1(C(=O)N2)[C@H](C(N)=O)[C@H]2C(=O)O[C@H](c3ccccc3)[C@H](c3ccccc3)N2[C@@H]1c1ccc(O)cc1 | 0.317 | -0.989 (inactive) | -0.434 (inactive) | -0.07 (inactive) | 3.6 | 0.792 (inactive) | 0.411 | 0.544 | -0.382 | -0.413
O=C1C[C@]2(c3ccc([N+](=O)[O-])cc3)C(=O)N(CC(F)(F)F)c3cc(CO)ccc3[C@H]2N1C1CCCCC1 | 0.137 | 0.926 (inactive) | -0.378 (inactive) | -1.03 (inactive) | -0.0451 | 0.685 (inactive) | -0.216 | -0.425 | -1.41 | -0.201
C=CCC(OC(C)=O)[C@@H]1[C@@H](N(Cc2ccc(-c3ccccc3)cc2)C(=O)c2cccc3ccccc23)c2cc(OCCCO)ccc2N1C(=O)c1ccc(-c2ccccc2)cc1 (stereo not given in full) | 0.245 | 0.21 (inactive) | -0.234 (inactive) | -0.438 (inactive) | 0.796 | 1.17 (inactive) | 0.0159 | 0.0623 | -0.0827 | 0.0009
NCCCCCNC(=O)[C@@H]1C[C@@H]2C(=O)N[C@@H](Cc3ccccc3)C(=O)N2[C@@H]1c1ccc(O)cc1 | 1.31 | -0.247 (inactive) | -0.448 (inactive) | -0.367 (inactive) | 1.66 | -0.811 (inactive) | -0.0717 | 0.923 | 0.452 | 0.0381

Reference: PubChem BioAssay
